Measurements reported in ChEMBL document CHEMBL1961873, “Compounds: GSK PKIS; Assays: Nanosyn kinase panel” (2012).

How the values were obtained:
[1] = target: T1, Serine/threonine-protein kinase D2 (Homo sapiens) (UniProt Q9BZL6); details: at 1 µM;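 note: mean value of PRKD2 inhibition, from the GSK PKIS screening panel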
T1 sequence (whole entry): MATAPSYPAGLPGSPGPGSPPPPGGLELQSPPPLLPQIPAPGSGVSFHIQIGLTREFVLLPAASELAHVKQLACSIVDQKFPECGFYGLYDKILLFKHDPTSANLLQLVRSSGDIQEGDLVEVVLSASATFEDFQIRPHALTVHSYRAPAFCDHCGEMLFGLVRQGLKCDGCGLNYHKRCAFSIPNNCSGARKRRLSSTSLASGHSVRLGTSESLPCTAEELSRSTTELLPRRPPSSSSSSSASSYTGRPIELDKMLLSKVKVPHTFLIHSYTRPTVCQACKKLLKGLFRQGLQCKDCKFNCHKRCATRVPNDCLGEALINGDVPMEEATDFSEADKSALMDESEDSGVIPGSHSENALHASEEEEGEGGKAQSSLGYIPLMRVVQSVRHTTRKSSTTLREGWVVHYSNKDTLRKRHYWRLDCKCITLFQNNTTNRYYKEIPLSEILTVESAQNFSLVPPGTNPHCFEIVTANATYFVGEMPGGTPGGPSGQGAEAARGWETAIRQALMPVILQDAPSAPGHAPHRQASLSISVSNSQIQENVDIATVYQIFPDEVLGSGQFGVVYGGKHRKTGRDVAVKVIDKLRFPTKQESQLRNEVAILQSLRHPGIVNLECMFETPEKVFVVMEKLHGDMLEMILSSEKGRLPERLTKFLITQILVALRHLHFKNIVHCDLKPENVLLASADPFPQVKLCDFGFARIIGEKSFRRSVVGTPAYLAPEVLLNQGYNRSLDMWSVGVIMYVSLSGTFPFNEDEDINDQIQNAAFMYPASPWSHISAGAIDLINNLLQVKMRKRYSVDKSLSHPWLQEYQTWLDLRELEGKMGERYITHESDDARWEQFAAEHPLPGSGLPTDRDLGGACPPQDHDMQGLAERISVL

[2] = target: T2, Serine/threonine-protein kinase D3 (Homo sapiens) (UniProt O94806); details: at 0.1 µM
T2 sequence (whole entry): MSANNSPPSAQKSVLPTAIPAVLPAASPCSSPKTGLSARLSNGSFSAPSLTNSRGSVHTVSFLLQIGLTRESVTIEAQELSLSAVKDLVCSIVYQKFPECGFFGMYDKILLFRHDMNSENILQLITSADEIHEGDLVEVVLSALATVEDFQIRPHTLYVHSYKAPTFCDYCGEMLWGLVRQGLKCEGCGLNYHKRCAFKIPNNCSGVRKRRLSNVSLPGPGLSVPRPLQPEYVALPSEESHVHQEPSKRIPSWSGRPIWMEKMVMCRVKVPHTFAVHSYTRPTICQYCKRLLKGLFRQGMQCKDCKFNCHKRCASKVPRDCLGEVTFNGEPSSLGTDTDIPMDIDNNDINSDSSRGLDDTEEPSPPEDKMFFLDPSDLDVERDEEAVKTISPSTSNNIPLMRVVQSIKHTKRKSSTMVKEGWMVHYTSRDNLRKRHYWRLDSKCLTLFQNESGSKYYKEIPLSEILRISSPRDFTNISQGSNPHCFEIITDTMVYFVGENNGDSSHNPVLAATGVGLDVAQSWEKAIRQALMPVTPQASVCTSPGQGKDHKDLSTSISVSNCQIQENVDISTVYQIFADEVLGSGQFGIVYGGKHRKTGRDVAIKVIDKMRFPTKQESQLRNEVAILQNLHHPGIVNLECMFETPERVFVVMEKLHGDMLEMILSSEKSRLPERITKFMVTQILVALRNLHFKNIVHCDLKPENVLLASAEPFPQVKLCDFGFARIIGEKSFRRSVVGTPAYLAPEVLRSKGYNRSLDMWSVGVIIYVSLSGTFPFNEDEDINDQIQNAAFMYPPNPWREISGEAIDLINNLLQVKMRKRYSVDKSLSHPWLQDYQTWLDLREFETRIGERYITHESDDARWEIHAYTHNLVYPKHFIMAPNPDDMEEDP

[3] = target: T2, Serine/threonine-protein kinase D3 (Homo sapiens); details: at 1 µM
[4] = target: T3, cGMP-dependent protein kinase 1 (Homo sapiens) (UniProt Q13976); details: at 0.1 µM
T3 sequence (whole entry): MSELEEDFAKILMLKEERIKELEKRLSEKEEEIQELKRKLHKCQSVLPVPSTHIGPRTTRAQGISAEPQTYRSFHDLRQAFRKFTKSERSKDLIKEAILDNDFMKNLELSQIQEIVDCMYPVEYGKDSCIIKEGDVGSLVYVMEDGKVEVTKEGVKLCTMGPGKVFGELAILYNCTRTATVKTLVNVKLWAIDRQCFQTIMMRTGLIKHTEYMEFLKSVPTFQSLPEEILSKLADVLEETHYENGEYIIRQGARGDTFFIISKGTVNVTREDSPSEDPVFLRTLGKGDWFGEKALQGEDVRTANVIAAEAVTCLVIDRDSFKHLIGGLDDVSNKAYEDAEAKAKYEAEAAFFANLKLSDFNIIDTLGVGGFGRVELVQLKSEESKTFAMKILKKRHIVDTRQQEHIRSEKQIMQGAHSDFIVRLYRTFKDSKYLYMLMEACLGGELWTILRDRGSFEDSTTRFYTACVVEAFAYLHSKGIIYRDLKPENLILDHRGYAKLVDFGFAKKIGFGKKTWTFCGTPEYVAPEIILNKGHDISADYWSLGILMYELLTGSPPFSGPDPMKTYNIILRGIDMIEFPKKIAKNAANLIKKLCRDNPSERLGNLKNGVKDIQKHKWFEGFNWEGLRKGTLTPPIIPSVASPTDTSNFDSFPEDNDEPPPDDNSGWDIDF

[5] = target: T3, cGMP-dependent protein kinase 1 (Homo sapiens); details: at 1 µM
[6] = target: T4, cGMP-dependent protein kinase 2 (Homo sapiens) (UniProt Q13237); details: at 0.1 µM
T4 sequence (whole entry): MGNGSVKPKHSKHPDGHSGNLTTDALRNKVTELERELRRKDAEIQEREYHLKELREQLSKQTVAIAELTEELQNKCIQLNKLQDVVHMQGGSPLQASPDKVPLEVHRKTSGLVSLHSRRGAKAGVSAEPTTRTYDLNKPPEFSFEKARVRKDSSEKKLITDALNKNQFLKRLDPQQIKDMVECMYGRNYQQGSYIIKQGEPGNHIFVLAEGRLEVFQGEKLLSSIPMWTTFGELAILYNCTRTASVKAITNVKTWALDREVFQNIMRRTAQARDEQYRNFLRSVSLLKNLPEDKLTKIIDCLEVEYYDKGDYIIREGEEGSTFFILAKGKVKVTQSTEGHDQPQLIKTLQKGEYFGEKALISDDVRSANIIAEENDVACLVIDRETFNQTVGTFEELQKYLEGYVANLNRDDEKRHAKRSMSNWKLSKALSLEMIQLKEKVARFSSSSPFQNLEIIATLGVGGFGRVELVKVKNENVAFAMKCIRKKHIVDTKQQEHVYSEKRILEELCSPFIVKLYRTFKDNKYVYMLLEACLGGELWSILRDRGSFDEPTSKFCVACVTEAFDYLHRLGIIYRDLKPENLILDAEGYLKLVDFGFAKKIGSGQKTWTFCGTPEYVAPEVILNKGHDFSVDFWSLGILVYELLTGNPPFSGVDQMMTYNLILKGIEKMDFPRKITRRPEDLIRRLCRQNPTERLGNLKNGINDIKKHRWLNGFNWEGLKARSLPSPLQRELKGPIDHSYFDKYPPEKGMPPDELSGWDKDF

[7] = target: T4, cGMP-dependent protein kinase 2 (Homo sapiens); details: at 1 µM
[8] = target: T5, cAMP-dependent protein kinase catalytic subunit PRKX (Homo sapiens) (UniProt P51817); details: at 0.1 µM
T5 sequence (whole entry): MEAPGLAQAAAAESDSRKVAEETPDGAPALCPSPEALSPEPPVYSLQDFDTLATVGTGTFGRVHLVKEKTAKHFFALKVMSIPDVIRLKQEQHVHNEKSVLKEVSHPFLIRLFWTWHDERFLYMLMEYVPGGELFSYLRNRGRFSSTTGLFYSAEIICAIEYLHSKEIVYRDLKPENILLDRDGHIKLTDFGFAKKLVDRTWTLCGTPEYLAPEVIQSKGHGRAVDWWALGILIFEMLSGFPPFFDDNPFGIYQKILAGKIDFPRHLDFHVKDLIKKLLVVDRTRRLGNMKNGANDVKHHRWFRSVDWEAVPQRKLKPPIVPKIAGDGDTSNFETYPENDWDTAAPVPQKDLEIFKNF

[9] = target: T5, cAMP-dependent protein kinase catalytic subunit PRKX (Homo sapiens); details: at 1 µM
[10] = target: Rho-associated protein kinase 1 (Homo sapiens) (UniProt Q13464); details: at 0.1 µM;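 note: values are mean percent inhibition of ROCK1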
Sequence of Rho-associated protein kinase 1 (Homo sapiens) (Q13464 2-1354 limits assumed): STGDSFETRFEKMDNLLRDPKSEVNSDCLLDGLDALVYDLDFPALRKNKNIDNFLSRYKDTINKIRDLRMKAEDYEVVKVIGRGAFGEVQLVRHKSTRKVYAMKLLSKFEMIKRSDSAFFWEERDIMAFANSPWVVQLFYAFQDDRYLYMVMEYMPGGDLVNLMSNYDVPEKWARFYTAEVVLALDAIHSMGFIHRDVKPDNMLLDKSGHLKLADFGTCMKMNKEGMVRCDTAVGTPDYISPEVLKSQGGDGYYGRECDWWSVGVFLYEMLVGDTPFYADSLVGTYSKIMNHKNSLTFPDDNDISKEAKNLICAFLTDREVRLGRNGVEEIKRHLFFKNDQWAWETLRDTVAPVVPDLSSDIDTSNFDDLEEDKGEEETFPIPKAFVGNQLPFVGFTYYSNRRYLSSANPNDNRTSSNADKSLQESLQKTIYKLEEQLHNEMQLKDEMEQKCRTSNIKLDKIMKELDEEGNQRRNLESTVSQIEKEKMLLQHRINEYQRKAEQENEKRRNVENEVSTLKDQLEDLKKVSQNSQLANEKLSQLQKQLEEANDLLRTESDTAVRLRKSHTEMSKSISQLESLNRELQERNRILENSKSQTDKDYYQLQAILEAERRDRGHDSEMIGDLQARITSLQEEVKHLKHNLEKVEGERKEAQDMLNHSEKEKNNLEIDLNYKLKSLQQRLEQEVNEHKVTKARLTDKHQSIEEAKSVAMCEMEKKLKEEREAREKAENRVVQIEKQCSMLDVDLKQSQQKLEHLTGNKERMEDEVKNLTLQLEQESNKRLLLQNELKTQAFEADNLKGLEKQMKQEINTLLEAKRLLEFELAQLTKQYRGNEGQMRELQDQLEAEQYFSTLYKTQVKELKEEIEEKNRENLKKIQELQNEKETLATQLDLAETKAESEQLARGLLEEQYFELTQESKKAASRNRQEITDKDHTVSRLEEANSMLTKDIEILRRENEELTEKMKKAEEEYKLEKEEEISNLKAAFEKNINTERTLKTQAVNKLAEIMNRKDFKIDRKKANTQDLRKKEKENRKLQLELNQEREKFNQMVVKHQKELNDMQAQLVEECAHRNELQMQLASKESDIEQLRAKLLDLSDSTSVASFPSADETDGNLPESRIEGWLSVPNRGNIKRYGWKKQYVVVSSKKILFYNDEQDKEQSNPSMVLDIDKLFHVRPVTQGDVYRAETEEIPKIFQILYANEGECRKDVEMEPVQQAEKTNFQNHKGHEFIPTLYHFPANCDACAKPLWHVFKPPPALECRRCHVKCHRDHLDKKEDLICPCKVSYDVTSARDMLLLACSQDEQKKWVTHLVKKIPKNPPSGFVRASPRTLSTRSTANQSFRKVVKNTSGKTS

SMILES	inhibition [1]	inhibition [2]	inhibition [3]	inhibition [4]	inhibition [5]	inhibition [6]	inhibition [7]	inhibition [8]	inhibition [9]	inhibition [10]
Cc1nn(C)c2cc(N(C)c3ccnc(Nc4cccc(S(N)(=O)=O)c4)n3)ccc12	4.2%	2.9%	3.56%	4.25%	6.59%	2.42%	5.81%	2.89%	5.35%	1.17%
CCCN1CCC=C(c2ccc(Nc3nc(Nc4ccccc4C(N)=O)c4cc[nH]c4n3)c(C)c2)C1	68.5%	18.8%	61.7%	4.43%	18.8%	5.72%	31.8%	2.31%	2.1%	2.33%
Nc1nc(-c2ccccn2)c(-c2ccc3ncccc3n2)s1	3.27%	3.61%	3.13%	0.89%	3.86%	1.67%	6%	1.03%	1.92%	0.46%
CCn1c(-c2nonc2N)nc2cnc(Oc3cccc(NC(=O)c4ccc(OCCN5CCOCC5)cc4)c3)cc21	4.52%	2.2%	2.69%	60.5%	76.6%	27.3%	66.3%	18.6%	63.1%	–
COc1cc(C)c(NC(=O)CN(C)C)cc1Nc1nc(Nc2cccc(F)c2C(N)=O)c2cc[nH]c2n1	31.9%	3.99%	38.4%	1.52%	4.26%	1.95%	2.22%	-0.65%	-1.72%	0.5%
